Screening results deposited in PubChem by National Center for Advancing Translational Sciences (NCATS).
In the library only some 6% were active in any assay of this set; here they are far more common.
CRE Fsk mod: alters forskolin-stimulated CRE reporter signaling in CHO cells. actives 2.5% (n = 71,000). Potency, µM (top dose mostly 38.2 µM), hits mostly activators. CHO CRE-bla reporter (cAMP response element driving beta-lactamase), forskolin EC10, beta-lactamase ratio; active = well fitted activation curve with a large enough effect in the signal ratio, with a control signal flat, not every such curve was filed as active; inconclusive = small, poorly fitted or top-dose-only effect, or effect the other way, or a change in a side signal; the % refers to the signal ratio
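Using CellSensor CRE-bla CHO cells in Opti-MEM with 0.5% dialyzed FBS, compounds were titrated with EC10 NKH 477 for 3 h at 37 °C. CCF4 ratio (460/530 nm) gave %Activity; AC50 derived.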
HEK293 cAMP cs: counter-screen for TSHR agonists: cAMP increase in parental HEK293 | parental HEK293 CNG cAMP sensor, membrane potential fluorescence | Potency, µM (top dose mostly 57.1 µM), most hits filed as activators | actives 2.5% (n = 73,000) | AID 938; also: nearly all actives have a fitted effect of over 55% in size
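Parental HEK 293 cells stably expressing a modified CNG channel (no TSHR) report cAMP rise as membrane depolarization. Membrane potential dye with 100 uM RO 20-1724 was loaded for 60 min at room temperature, then compound added for 30 min; fluorescence read at 590 nm.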
ERK AVP block: blocks ERK signaling stimulated by vasopressin. Potency, µM (highest dose often 57.5 µM), hits mostly inhibitors. actives 0.99% (n = 72,000). HEK293-V1b, vasopressin-stimulated pERK AlphaScreen; also: nearly all actives have a fitted effect of over 55% in size
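qHTS, compounds titrated on V1b-expressing HEK293 cells. Preincubation 30 min at 37C, vasopressin 25 nM for 5 min, lysis 10 min, bead incubation 5 hr at room temperature.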
TSHR ag: TSH receptor (human) agonism | P16473 | HEK293-CNG-TSHR cells (CNG channel as cAMP sensor), membrane potential dye, cAMP | Potency, µM (titrated, usually from 57.1 µM), usual class: activators | actives 0.48% (n = 73,000) | AID 926; active = well fitted activation curve with a large enough effect in the main read-out, with a control signal flat, not every such curve was filed as active; inconclusive = small, poorly fitted or top-dose-only effect, or a change in a side signal; inactive = no such curve, though single readings can be large or run the other way; reference of the percent scale not stated here;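 also: the control signal comes from parental cells without the receptor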
Target sequence (P16473 whole entry, looked up): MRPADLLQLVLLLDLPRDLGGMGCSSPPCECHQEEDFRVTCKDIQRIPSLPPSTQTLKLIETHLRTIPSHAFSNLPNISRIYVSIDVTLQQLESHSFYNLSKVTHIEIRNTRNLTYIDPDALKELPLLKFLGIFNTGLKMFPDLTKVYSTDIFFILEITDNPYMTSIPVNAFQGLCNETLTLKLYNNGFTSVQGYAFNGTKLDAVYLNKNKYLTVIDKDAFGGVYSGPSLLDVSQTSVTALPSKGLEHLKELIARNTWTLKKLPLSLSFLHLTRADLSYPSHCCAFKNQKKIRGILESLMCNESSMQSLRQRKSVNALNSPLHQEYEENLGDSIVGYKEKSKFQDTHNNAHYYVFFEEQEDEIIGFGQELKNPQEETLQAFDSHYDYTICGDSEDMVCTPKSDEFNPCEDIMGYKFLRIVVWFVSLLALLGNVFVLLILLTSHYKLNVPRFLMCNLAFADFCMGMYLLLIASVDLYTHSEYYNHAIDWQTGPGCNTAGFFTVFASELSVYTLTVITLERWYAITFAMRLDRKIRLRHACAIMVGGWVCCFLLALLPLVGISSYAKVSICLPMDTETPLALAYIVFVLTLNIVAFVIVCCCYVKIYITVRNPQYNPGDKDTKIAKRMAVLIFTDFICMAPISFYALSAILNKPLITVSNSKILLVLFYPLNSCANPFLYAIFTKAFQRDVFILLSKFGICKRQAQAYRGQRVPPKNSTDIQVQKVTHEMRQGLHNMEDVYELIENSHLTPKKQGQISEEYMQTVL
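HEK 293 cells stably expressing TSHR and a modified CNG channel, with CNG-only parental cells as counterscreen, were preloaded 60 min at room temperature with membrane potential dye containing 100 uM RO 20-1724. Compound exposure was 30 min, and depolarization was read as fluorescence at 590 nm.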
Numbers stand for hits; – = inactive; ? = inconclusive; · = no result given; ! = not confirmed by another sample; [ ] = another dose, or the depositor's remark. Unless noted, calls follow the shape of the dose curve; as a rule, active = well fitted curve in the direction sought with a large enough effect; inconclusive = small, poorly fitted or top-dose-only effect, or another doubt; inactive = no such curve, though single readings can be large; an effect the other way counts as inactive or inconclusive.

SMILES	CRE Fsk mod	HEK293 cAMP cs	ERK AVP block	TSHR ag
Cc1cc(NC(=O)CCCC(=O)N(CC(=O)NC2CCCCC2)c2ccccc2)no1	–	?	–	?
COc1cc(OC)c(Nc2cc(C)nc3nc(C)nn23)cc1Cl	7.9µM	–	–	–
CCOC(=O)c1[nH]c2c(c1C)C(=O)CC(c1ccc(OC)c(OC)c1)C2 (centres undefined)	–	–	–	–
COC(=O)c1ccc(CSc2nc3ccccc3c(=O)n2-c2ccc(OC)c(OC)c2)o1	13µM	–	–	–
Cc1nc2ccccc2c2oc(C(=O)NC3CC3)cc12	7.9µM	–	?	–
c1ccc(/C(=N/Nc2nc3ccccc3s2)c2ccccn2)cc1	–[7.6 µM]	–[11.4 µM]	–[11.5 µM]	–[11.4 µM]
c1ccc(CCc2nn3c(C4COc5ccccc5O4)nnc3s2)cc1 (centres undefined)	–	16µM	–	?
c1ccc(-c2nc(NC3CC3)nc(-n3ccnc3)n2)cc1	0.5µM	–	–	·
Cc1cccc(-c2cc3nc4c(c(N5CCC6(CC5)OCCO6)n3n2)CCCC4)c1	?	–	–	–
CC1=C(C(=O)OCc2ccc3c(c2)OCO3)C(c2ccc(Cl)cc2)NC(=O)N1 (centres undefined)	?	–	–	32µM
Clc1ccc(/C=C\c2nc(Cl)c(-c3ccc(Cl)cc3)c(Cl)n2)cc1	–[7.6 µM]	–[11.4 µM]	–[11.5 µM]	–[11.4 µM]
N#Cc1nc(COc2ccccc2)oc1N1CCN(Cc2ccccc2)CC1	?	13µM	–	?
NS(=O)(=O)c1cc([C@@]2(O)NC(=O)c3ccccc32)ccc1Cl	–	–	–	–
Brc1ccc2c(c1)c1nc3ccccc3nc1n2CCN1CCOCC1	13µM	–	32µM	–
CCC1Oc2ccc(C)cc2N(CC(=O)NCCC2=CCCCC2)C1=O (centres undefined)	–	6.3µM	–	?
CCCC[C@@H]1C[C@H]1C(NC(=O)c1cccnc1)c1ccc(-c2ccccc2)cc1 (some centres undefined)	?	?	–	?
CCOC(=O)c1c(C)[nH]c(C(=O)CSc2ccccc2)c1C	–	–	–	–
COc1ccc2c(C=Nc3c(C)n(C)n(-c4ccccc4)c3=O)c(O)n(Cc3ccco3)c(=O)c2c1	3.2µM	–	–	–
COc1cc(-c2nc(-c3ccc(Br)o3)no2)cc(OC)c1OC	2.5µM	–	–	–
c1ccc(C2=Nn3c(nnc3-c3ccncc3)SC2)cc1	?	–	–	–
CCCC[C@@H]1C[C@H]1C(NC(=O)c1ccco1)c1ccc(Cl)cc1 (some centres undefined)	–	15.8µM	–	?
Brc1cccc(-c2nnc(SCc3nc4ccccc4[nH]3)o2)c1	2µM	–	?	–
CCCN(CCC)C(C(=O)Nc1cccc(OC)c1)c1ccccc1 (centres undefined)	?	25µM	–	?
Cc1ccc2nc(CSc3nnc(-c4ccco4)n3-c3ccccc3)cc(=O)n2c1	5µM	?	–	?
CCCCC#Cc1nc(N)c2ncn([C@@H]3O[C@@H](C(=O)NCC)[C@H](O)[C@@H]3O)c2n1	–	2µM	?	?
SMILES	CRE Fsk mod	HEK293 cAMP cs	ERK AVP block	TSHR ag
CCC(=O)OC1C2CC3=C4CC(=O)OC(c5ccoc5)[C@]4(C)CCC3[C@@](C)(C2=O)C(CC(=O)OC)C1(C)C (some centres undefined)	·	·	–	·
COc1cc(C2C3=C(Nc4ncnn42)c2ccccc2CC3)cc(OC)c1OC (centres undefined)	0.5µM	–	–	–
c1ccc(Cn2nnc3c(N4CCCC4)ncnc32)cc1	10µM	?	–	?
C=C(C#N)C(=O)OCC	–	?	–	?
COc1cc2cc3c4c(cc(OC)c(OC)c4c2cc1OC)CCN3C	0.79µM	–	?	?
C=CCn1c(Cc2ccc(OC)cc2)nnc1SCc1nc2ccccc2c(=O)[nH]1	?	–	–	–
C[C@H](N)CCCC(C)(C)O	–	–	–	–
C=C(C)C(=O)OCC(C)O (centres undefined)	–	–	–	–
CCCC[C@@H]1C[C@H]1C(NC(=O)c1ccco1)c1ccc(-c2ccccc2)cc1 (some centres undefined)	–	–	–	–
O=C(CCn1nc(-c2ccc(Cl)cc2)ccc1=O)N1CCN(c2ccccn2)CC1	4µM	–	–	–
NC(=O)C/C=C\CC(N)=O	–[7.6 µM]	–[11.4 µM]	–[11.5 µM]	–[11.4 µM]
O=S(=O)(Nc1ccc(-c2nc3cccnc3s2)cc1)c1cccs1	3.2µM	?	·	?
O=C(Nc1ccc2c(c1)Cc1ccccc1-2)[C@@H]1[C@H](C(=O)O)[C@]2(Cl)C(Cl)=C(Cl)[C@@]1(Cl)C2(Cl)Cl	–[7.6 µM]	–[11.4 µM]	–[11.5 µM]	–[11.4 µM]
C=CCNc1nc(-c2ccccc2)nc(-n2ccnc2)n1	?	–	?	·
COc1ccc(-c2nc(-c3ccc(NC(=O)c4ccncc4)cc3)no2)cc1OC	?	–	10µM	–
Cn1cccc1C(=O)N1CCC2(CC1)CN(C(c1ccccc1)c1ccccc1)C2	–	?	–	?
c1ccc(-c2cc3c(N4CCOCC4)ncnc3s2)cc1	–	–	20µM	–
Cc1cc2c(cc(C(=O)OCC(=O)NCc3cccs3)n2C(C)C)o1	10µM	?	–	?
CCOC(=O)c1cnn(-c2ccccn2)c1N	?	–	–	–[11.4 µM]
CCSc1nnc(NC(=O)c2cc3c(s2)CCCC3)s1	·	–	·	·
O=C(O)C[C@H](Cc1ccccc1Cl)C(=O)O	–[7.6 µM]	–[11.4 µM]	–[11.5 µM]	–[11.4 µM]
Cc1nn(C)c(C)c1S(=O)(=O)N1CCCC(C(=O)NC2CCCCCC2)C1 (centres undefined)	–	?	–	?
COc1ccccc1CN1CCCC2(CCN(C(=O)c3cccc(F)c3)CC2)C1	–	?	–	?
COc1cc2c(cc1OC)-c1cc(NC3CC3)nc(=O)n1CC2	10µM	–	?	–
CCN(CC)c1ccc(NC(=O)c2cccc(C)c2OC)c(C)c1	?	–	25µM	–
SMILES	CRE Fsk mod	HEK293 cAMP cs	ERK AVP block	TSHR ag
COC(=O)c1ccccc1NC(=O)Cn1c(-c2nonc2N)nc2ccccc21	?	16µM	–	?
Cn1cccc1Cc1nnc(SCC(=O)Nc2ccc3c(c2)OCO3)n1CCc1ccccc1	–	–	16µM	–
Cc1nc(NCc2ccccc2)c2nc(-c3ccccc3)n(CCN(C)C)c2n1	–	?	–	?
Cc1cccc(N(CC(=O)NC2CCCCC2)C(=O)c2c(C)noc2C)c1	–	16µM	–	?
CC1CCC2C(=O)OC(CN3C(=O)c4ccccc4C3=O)CN2C1c1ccc(Br)cc1 (centres undefined)	·	–[11.4 µM]	–[11.5 µM]	–[11.4 µM]
CC(=O)N1CCN(c2ccc(Nc3ncnc4c3oc3ccccc34)cc2)CC1	–	–	20µM	–
COCCN(CCOC)c1ncc(Cl)c(C(=O)c2c(C)cc3ccccn23)n1	–	32µM	–	?
O=C(O)C1=C/C(=C(/c2ccccc2)c2cc(C(=O)O)c(O)c3ccccc23)c2ccccc2C1=O	–[7.6 µM]	–[11.4 µM]	–[11.5 µM]	–[11.4 µM]
CCCC(=O)c1ccc(N2CCN(C(=O)c3ccccc3)CC2)c(F)c1	–	–	–	·
CN(C)Cc1ccccc1-c1ccc2ncnc(N(C)Cc3ccco3)c2c1	?	?	–	?
CCn1ncc(Br)c1C(=O)Nc1cc(C(=O)OC)ccc1C(=O)OC	–	13µM	–	?
Nc1ncnc2c1ncn2[C@H]1O[C@@H](C(=O)O)[C@@H](O)[C@H]1O	–[7.6 µM]	–[11.4 µM]	–[11.5 µM]	–[11.4 µM]
OC1C2COC(O2)[C@H](O)C1O (some centres undefined)	·	·	–	·
Oc1ccc(Br)cc1/C=N/n1cnc2ccccc21	?	–	16µM	–
